Hits are enriched below; roughly 3.1% of the tested compounds scored in any of these assays.
MLL AF4-AF9 inh: inhibitors of AF4 peptide binding to AF9, primary screen, biochemical, AlphaScreen, biotin-AF4 peptide, FLAG-AF9, single point; inhibition, % at 10 µM; 350,000 compounds, 0.47% hits; AID 651704, 2012;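 active = every replicate reaching a set inhibition limit, whatever the replicate mean, cut at about 25% in these data; inconclusive = mean inhibition reaches that limit but some replicates miss it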
dFosB act: activators of delta FosB homodimer, primary screen, biochemical, fluorescence polarization, TAMRA-CDK5 oligo, single point. purified delta FosB; percent of positive-control signal above neutral wells. activation, % at 25 µM. 340,000 compounds, 0.99% hits. AID 493131, 2011;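 active = mean activation above about 17%, with every replicate also reaching it, limit read from the data, passing the limit was not always enough; inconclusive = only one of the two conditions met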
Target sequence (P13346 whole entry, looked up): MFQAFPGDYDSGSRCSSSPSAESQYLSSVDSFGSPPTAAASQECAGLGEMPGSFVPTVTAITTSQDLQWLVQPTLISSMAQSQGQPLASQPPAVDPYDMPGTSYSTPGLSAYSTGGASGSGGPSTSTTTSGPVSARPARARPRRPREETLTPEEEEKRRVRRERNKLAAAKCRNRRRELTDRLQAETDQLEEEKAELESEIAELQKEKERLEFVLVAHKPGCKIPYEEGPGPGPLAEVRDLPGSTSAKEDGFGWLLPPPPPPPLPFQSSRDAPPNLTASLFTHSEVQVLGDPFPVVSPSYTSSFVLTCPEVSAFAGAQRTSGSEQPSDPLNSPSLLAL
RAD52 anneal inh: RAD52 DNA annealing inhibitors, primary screen, biochemical, FRET, single point, set 2. DNA repair protein RAD52 homolog (Homo sapiens), P43351. recombinant RAD52 DNA annealing, FRET fluorescence. inhibition, % at 18.7 µM. 360,000 compounds, 0.46% hits;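 active = every replicate showing at least 50% inhibition; inconclusive = mean inhibition at least 50% but not in every replicate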
Target sequence (P43351 whole entry, looked up): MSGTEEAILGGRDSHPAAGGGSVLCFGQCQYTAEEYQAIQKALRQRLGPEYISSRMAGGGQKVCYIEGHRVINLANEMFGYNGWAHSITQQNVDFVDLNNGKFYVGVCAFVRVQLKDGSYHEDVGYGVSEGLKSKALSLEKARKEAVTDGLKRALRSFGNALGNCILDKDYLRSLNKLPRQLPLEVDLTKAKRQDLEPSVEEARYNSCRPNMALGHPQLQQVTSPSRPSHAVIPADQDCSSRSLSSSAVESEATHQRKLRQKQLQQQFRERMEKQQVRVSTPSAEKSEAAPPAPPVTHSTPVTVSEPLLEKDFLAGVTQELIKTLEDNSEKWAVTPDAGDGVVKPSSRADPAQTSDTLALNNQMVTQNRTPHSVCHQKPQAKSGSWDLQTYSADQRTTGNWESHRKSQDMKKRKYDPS
RAD54 branch: inhibitors of human RAD54 branch migration, primary screen, biochemical, fluorescence, single point. DNA repair and recombination protein RAD54-like (Homo sapiens), Q92698. 360,000 compounds, 0.14% hits. AID 602329, 2012. inhibition, % at 10.4 µM. RAD54 Holliday junction branch migration, FAM/BHQ fluorescence;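 active = mean normalized replicate activity at least 40 and at least half of replicates scoring 40 or more; inconclusive = only one of the two criteria met; inactive = mean below 40 and under half of replicates reaching 40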;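 note: inhibitors cause a drop in the FAM fluorescence signal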
GSIS activator: GLuc luminescence reporter in INS-1E cells, primary screen for activators of glucose-dependent secretion of insulin; AID 743287, 2014; INS-1E GLuc reporter insulin secretion, 2-3 h; 370,000 compounds, 0.61% hits; activation, % at 16.6 µM;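 active = lowest replicate activation of at least 40%, so every replicate reaches that level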
DENV2 CPE: inhibitors of DENV2 cytopathic effect, primary screen, cell-based, plate reader, single concentration; DENV2-infected cells, cytopathic effect rescue; CPE inhibition, % at 9.99 µM; 350,000 compounds, 1.7% hits; in the data active = CPE inhibition above about 20%, passing the limit was not always enough; inconclusive = no clear call, values can overlap the other calls; tested in BHK-21 cells
Large screens that a line does not name were inactive; ! = not active in a repeat.

CC(C)NC(=O)N(C)C[C@H]1OCCCC[C@@H](C)Oc2ccc(NS(=O)(=O)c3ccc(F)cc3)cc2C(=O)N([C@H](C)CO)C[C@@H]1C	none (no result: dFosB act, DENV2 CPE)
CN(C)CC(=O)Nc1ccc2c(c1)[C@H]1C[C@H](CC(=O)NCCc3ccccc3)O[C@H](CO)[C@H]1O2	none (no result: dFosB act)
COc1ccc(S(=O)(=O)N(C)C[C@H]2OCCCC[C@@H](C)Oc3ccc(NS(=O)(=O)c4cn(C)cn4)cc3C(=O)N([C@@H](C)CO)C[C@@H]2C)cc1	none (no result: dFosB act)
COc1cccc(-c2ccc3c(c2)[C@@H]2[C@@H](CCN2C(=O)c2cccc(F)c2)[C@@H](CO)N3)c1	DENV2 CPE 28 (no result: dFosB act)
O=C(Nc1cc(F)ccc1F)N[C@@H]1CC[C@H](CCNC(=O)c2cnccn2)O[C@H]1CO	DENV2 CPE 32 (no result: dFosB act)
Cc1ccc(S(=O)(=O)N(C)C[C@@H]2Oc3ccc(NS(=O)(=O)c4cccs4)cc3C(=O)N([C@H](C)CO)C[C@H]2C)cc1	none (no result: dFosB act, DENV2 CPE)
Cc1ccc(S(=O)(=O)N(C)C[C@H]2Oc3ccc(NS(=O)(=O)c4ccc(F)cc4)cc3C(=O)N([C@H](C)CO)C[C@@H]2C)cc1	DENV2 CPE 82 (no result: MLL AF4-AF9 inh, dFosB act, RAD52 anneal inh)
FC(F)(F)c1cc(CCN2CCNC[C@@H]2c2ccccc2)cc(C(F)(F)F)c1	GSIS activator 115
Nc1cc(=O)[nH]c(SCC(=O)Nc2cc(S(=O)(=O)N3CCCCCC3)ccc2Cl)n1	dFosB act 36.5
CC(C)NC(=O)N[C@H]1C=C[C@H](CC(=O)NC2Cc3ccccc3C2)O[C@@H]1CO	none (no result: dFosB act)
CCCN1C[C@H](C)[C@H](OC)CN(C)C(=O)c2ccc(NC(=O)Nc3ccccc3F)cc2OC[C@@H]1C	none (no result: dFosB act)
CCN(CC)CCCNC(CC(=O)Nc1cccc([N+](=O)[O-])c1)C(=O)O (stereo unspecified)	DENV2 CPE 29.8
C[C@@H]1CN([C@H](C)CO)S(=O)(=O)c2ccc(C3=CCCC3)cc2O[C@@H]1CN(C)C(=O)c1ccncc1	none (no result: dFosB act)
N#Cc1cccc(-c2ccc(C3[C@@H]4CN(Cc5cocn5)C[C@H]3N4)cc2)c1 (stereo partly specified)	RAD52 anneal inh 65.0 (no result: dFosB act, RAD54 branch)
O=C(NCC[C@H]1CC[C@H](NC(=O)C2CCCC2)[C@H](CO)O1)c1cc(Cl)cc(Cl)c1	none (no result: dFosB act)
CC(Oc1ccc2ccc(=O)oc2c1)C(=O)NC(Cc1c[nH]c2ccc(O)cc12)C(=O)O (stereo unspecified)	DENV2 CPE 102
O=[N+]([O-])c1ccc2c(c1)c1ccccc1n2CCO	none
O=C(Nc1ccc(NC(=O)c2cccs2)cc1)c1ccc(Br)o1	GSIS activator 44.9 (no result: MLL AF4-AF9 inh, RAD52 anneal inh, DENV2 CPE)
C[C@H](CO)N1C[C@H](C)[C@H](CN(C)C)Oc2ccc(NS(=O)(=O)c3ccc(F)cc3)cc2C1=O	DENV2 CPE 29 (no result: dFosB act)
Cc1cc(C(=O)Nc2cccc3c2O[C@@H](CN(C)Cc2ccc(C(=O)O)cc2)[C@@H](C)CN([C@H](C)CO)C3=O)n(C)n1	DENV2 CPE 50 (no result: dFosB act)
O=C(c1cccc(F)c1)N1CC[C@H]2[C@H](CO)Nc3ccc(-c4ccccc4)cc3[C@H]21	none (no result: dFosB act, RAD54 branch)
C[C@H](CO)N1C[C@H](C)[C@H](CN(C)Cc2ccc(C(F)(F)F)cc2)OCCCC[C@H](C)Oc2ccc(NC(=O)Cc3ccccc3)cc2C1=O	none (no result: dFosB act)
CCOC(=O)c1cn(-c2ccccc2)nc1-c1ccncc1	GSIS activator 40 (no result: MLL AF4-AF9 inh, DENV2 CPE)
COc1ccc(NC(=O)C2CCN(S(=O)(=O)c3cccc4nonc34)CC2)cc1OC	MLL AF4-AF9 inh 25.7
C[C@@H]1CN([C@@H](C)CO)C(=O)Cc2cc(NC(=O)Nc3ccccc3)ccc2O[C@H]1CN(C)S(=O)(=O)c1ccccc1	none (no result: dFosB act)
C[C@@H]1CN([C@H](C)CO)C(=O)c2cc(NS(=O)(=O)c3cn(C)cn3)ccc2O[C@@H](C)CCCCO[C@H]1CN(C)C(=O)Nc1ccc(F)cc1	none (no result: dFosB act)
O=C(NCC(=O)N1CCCC(C(F)(F)F)C1)c1cccs1 (stereo unspecified)	MLL AF4-AF9 inh 33
CCN(CC)S(=O)(=O)N1CCC(C(=O)NCc2ccc(C)cc2)CC1	none (no result: MLL AF4-AF9 inh, RAD52 anneal inh, DENV2 CPE)
CCN(C[C@H]1[C@H](c2ccccc2)[C@@H](CO)N1S(C)(=O)=O)C(=O)C1CCCC1	none (no result: dFosB act)
CN(C)CC(=O)N[C@H]1CC[C@@H](CCn2cc(CN(C)C)nn2)O[C@@H]1CO	none (no result: dFosB act)
Cc1cc(C(=O)Nc2cccc3c2O[C@H](CN(C)Cc2ccccc2)[C@H](C)CN([C@@H](C)CO)C3=O)n(C)n1	none (no result: dFosB act)
COc1ccc(-c2ccc(SCc3ccccn3)nn2)cc1OC	GSIS activator 83 (no result: RAD54 branch)
CCc1ccccc1SCc1noc(C(=O)NCC2CCCO2)c1C(=O)O (stereo unspecified)	none (no result: GSIS activator, DENV2 CPE)
CC=Cc1ccc2n(c1=O)C[C@@H]1[C@@H](CO)[C@H](C(=O)NC3CCCC3)N(C(=O)C3CCC3)[C@H]21 (mixture of isomers)	none (no result: dFosB act, RAD54 branch)
C[C@@H]1CN([C@@H](C)CO)C(=O)c2cccc(NS(=O)(=O)c3ccccc3)c2O[C@@H]1CN(C)CC1CCCCC1	DENV2 CPE 24 (no result: dFosB act)
C[C@@H]1CCCCO[C@H](CN(C)S(C)(=O)=O)[C@@H](C)CN([C@@H](C)CO)C(=O)c2cc(N(C)C)ccc2O1	none (no result: dFosB act)
COc1cc(/C=C2/NC(=O)NC2=O)ccc1OCC(=O)Nc1ccc(F)cc1	none
COc1ccc(CN(C)C[C@@H]2Oc3c(NC(=O)Nc4ccccc4)cccc3C(=O)N([C@H](C)CO)C[C@H]2C)cc1	DENV2 CPE 30 (no result: dFosB act)
COc1ccc(-c2ccc(SCC(=O)Nc3cc(C)on3)nn2)cc1OC	GSIS activator 57.1 (no result: MLL AF4-AF9 inh, RAD52 anneal inh, DENV2 CPE)
COc1ccc(CN(CCC(c2ccccc2)C2CCOC(C)(C)C2)C(C)=O)cc1 (stereo unspecified)	DENV2 CPE 102
COc1ccc(-n2c(SCC(=O)Nc3cc(C)on3)nc3c([nH]c4ccccc43)c2=O)cc1OC	dFosB act 24.6
CCCNC(=O)N[C@@H]1C=C[C@@H](CC(=O)NC2CCC2)O[C@H]1CO	none (no result: dFosB act)
COc1cccc(-c2ccc3c(c2)[C@@H]2[C@@H](CCN2C(=O)c2ccc(F)cc2)[C@H](CO)N3C)c1	DENV2 CPE 24 (no result: MLL AF4-AF9 inh, dFosB act)

Screening results as filed in PubChem BioAssay.
